{"source": "paper PMC4552634", "about": "“A New Set of Chemical Starting Points with Plasmodium falciparum Transmission-Blocking Potential for Antimalarial Drug Discovery” (PLoS ONE, 2015)", "note": "Among all 13,000 compounds or so, about 3,200 (25%) showed an effect of 50% or more. The list shows a part of the results.", "data": [{"tested_on": "P. falciparum stage V gametocytes", "parameters": "BacTiter-Glo ATP luminescence viability of purified stage V gametocytes in 384-well plates, per cent inhibition versus DMSO", "conditions": "48 h, 5 µM; inhibitor", "units": {"% Inhibition": "%"}, "values": [{"smiles": "CC(C)(CNC(=O)/C=C/c1ccc(C(F)(F)F)cc1)CNc1cc(=O)c2ccccc2[nH]1", "note": "[TCMDC-139403]", "% Inhibition": -57.07}, {"smiles": "CC(=O)Nc1ccc(Cl)c(Cl)c1", "note": "[TCMDC-125481]", "% Inhibition": -1.69}, {"smiles": "O=S(=O)(Nc1cccc(CCN2CCC(N3CCCCC3)CC2)c1)c1ccc(-c2ccccc2)cc1", "note": "[TCMDC-134071]", "% Inhibition": 47.75}, {"smiles": "CCCCC(=O)NC(c1cccs1)c1cc(Cl)c2cccnc2c1O", "note": "(stereo not drawn) [TCMDC-123653]", "% Inhibition": 45.79}, {"smiles": "CC1(C)CCNc2cc(NC(=O)c3ccc(-c4ncccc4C(F)(F)F)cc3)ccc21", "note": "[TCMDC-133353]", "% Inhibition": 8.36}, {"smiles": "NC1CCN(c2nc(NCCCc3ccc(O)cc3)nc(NCc3cccc4ccccc34)n2)CC1", "note": "[TCMDC-133393]", "% Inhibition": 0.2406}, {"smiles": "CCc1cn2c3c(cc(C(=O)N[C@@H](Cc4ccccc4)[C@H](O)CNC(C)(C)CCCC(C)C)cc13)N(C)S(=O)(=O)C2", "note": "[TCMDC-135400]", "% Inhibition": 80.58}, {"smiles": "CN1CC=C(c2c[nH]c3ccc(OCc4ccccc4)cc23)CC1", "note": "[TCMDC-132113]", "% Inhibition": -6.135}, {"smiles": "CC(=O)Nc1cccc(C(=O)Nc2cccc(-c3ccc(-c4nc5ccc(F)cc5[nH]4)cc3)c2)c1", "note": "[TCMDC-132139]", "% Inhibition": -25.67}, {"smiles": "COc1ccc2nc3cc(Cl)ccc3c(NCCCCN3CCNCC3)c2c1", "note": "[TCMDC-137578]", "% Inhibition": 99.69}, {"smiles": "COCCNCc1ccc(-c2cccc(CNc3ccc(OC)cc3)c2)cc1", "note": "[TCMDC-140484]", "% Inhibition": -1.116}, {"smiles": "COc1cc(NC(=O)c2nn(CCCN3CCC(N4CCCC4)CC3)cc2-c2ccc(Cl)c(Cl)c2)cc(OC)c1OC", "note": "[TCMDC-141725]", "% Inhibition": 29.9}, {"smiles": "CN1CCC(C(=O)Nc2ccc(-c3cccc(-c4nc5ccc(C(F)(F)F)cc5[nH]4)c3)cc2)CC1", "note": "[TCMDC-132188]", "% Inhibition": -24.87}, {"smiles": "COc1ccc2nc(-c3ccc(C(=O)NCCCN4CCN(c5cc(Cl)ccc5OC)CC4)cc3OC)[nH]c2c1", "note": "[TCMDC-140025]", "% Inhibition": -24.14}, {"smiles": "N=C1NC(=O)C(=Cc2cn(-c3ccccc3)nc2-c2cccc(S(=O)(=O)N3CCCC3)c2)S1", "note": "[TCMDC-123756]", "% Inhibition": 0.418}, {"smiles": "Cc1cccc2[nH]c(-c3cccc(-c4cccc(NC(=O)c5ccc(=O)[nH]n5)c4)c3)nc12", "note": "[TCMDC-137033]", "% Inhibition": -59.71}, {"smiles": "COc1c(C=NNc2nc(Nc3ccccc3)nc(Nc3ccccc3)n2)ccc(Br)c1O", "note": "[TCMDC-125800]", "% Inhibition": 79.97}, {"smiles": "CCCc1cc(Cc2cnc(N)nc2N)cc2c1OC(C)C2C", "note": "(stereo not drawn) [TCMDC-138047]", "% Inhibition": 3.526}, {"smiles": "Cc1[nH]c2ccccc2c1C(=O)C(C)Sc1nnc(-c2ccccc2F)o1", "note": "(stereo not shown) [TCMDC-125312]", "% Inhibition": 68.46}, {"smiles": "COc1cc(NC(=O)c2cccs2)c(C(=O)NCc2ccc(C)cc2)cc1OC", "note": "[TCMDC-125007]", "% Inhibition": 20.88}, {"smiles": "N#Cc1ccc(N2C[C@@H](OCc3ccccc3)C[C@H]2C(=O)NCCC(c2ccccc2)c2ccccc2)c2ccccc12", "note": "[TCMDC-135421]", "% Inhibition": 62.52}, {"smiles": "CN1CC[C@@H](Oc2cc(C(=O)NCc3ccc(Cl)c(Cl)c3)ccc2C(F)(F)F)C1", "note": "[TCMDC-136228]", "% Inhibition": 28.38}, {"smiles": "Nc1nc(N)c2cc(NC(=O)c3ccc(Cl)c(Cl)c3)ccc2n1", "note": "[TCMDC-141982]", "% Inhibition": 63.61}, {"smiles": "Cc1cc(NC(=O)c2cccs2)ccc1OC1CCN(Cc2ccc(F)cc2)CC1", "note": "[TCMDC-133743]", "% Inhibition": 2.358}, {"smiles": "c1cncc(CN2CCN(Cc3ccc(-c4ccc(-c5nc6ccccc6[nH]5)s4)cc3)CC2)c1", "note": "[TCMDC-136765]", "% Inhibition": 62.12}, {"smiles": "CN1CCC(Oc2cc(NC(=O)Nc3ccc(-c4ccncc4)c(C(F)(F)F)c3)ccc2Cl)CC1", "note": "[TCMDC-139223]", "% Inhibition": -12.77}, {"smiles": "CC1CN(Cc2cccc(F)c2)CCN1c1ccc(NC(=O)c2cccs2)cc1", "note": "(stereo not shown) [TCMDC-135009]", "% Inhibition": 3.6}, {"smiles": "Cc1cc(N[C@@H](Cc2ccccc2)C(=O)NCCCOC(C)C)nc(NCC2CCCCC2)n1", "note": "[TCMDC-134931]", "% Inhibition": 30.55}, {"smiles": "Cc1cccc2[nH]c(-c3cccc(-c4ccc(NC(=O)C(=O)c5cccn5C)cc4)c3)nc12", "note": "[TCMDC-136909]", "% Inhibition": 70.67}, {"smiles": "CN(C)CCCOc1ccc(CCCCc2ccc(Cl)cc2C(=O)c2ccccc2)cc1", "note": "[TCMDC-131856]", "% Inhibition": 31.42}, {"smiles": "Nc1ncc(-c2ccc3[nH]ccc3c2)c2ccc(-c3ccncc3)cc12", "note": "[TCMDC-133396]", "% Inhibition": 22.16}, {"smiles": "COc1ccc2nccc([C@@H](O)CN3CCC(NC(=O)c4cccc(C(=O)c5ccccc5)c4)CC3)c2c1", "note": "[TCMDC-141283]", "% Inhibition": -43.58}, {"smiles": "COc1ccc(NC(=O)c2cccc(Br)c2)cc1N1CCN(CCCCCCCN2CCN(c3cc(NC(=O)c4cccc(Br)c4)ccc3OC)CC2)CC1", "note": "[TCMDC-139020]", "% Inhibition": 104.8}, {"smiles": "O=C(/C=C/c1cccc(C(F)(F)F)c1)NCCCCCN1CCC(c2c[nH]c3ccccc23)CC1", "note": "[TCMDC-139212]", "% Inhibition": -27.28}, {"smiles": "O=c1cc(NCCCNCc2ccc(C(F)(F)F)c(F)c2)[nH]c2ccccc12", "note": "[TCMDC-139428]", "% Inhibition": -42.45}, {"smiles": "CCOc1ccc(-c2cc3nc(C4CCNCC4)c(C(=O)Nc4ccc(C)cc4Cl)cn3n2)cc1", "note": "[TCMDC-125296]", "% Inhibition": 121.3}, {"smiles": "COc1ccc(CN(C)CCCOc2ccc(NC(=O)c3cccc4c(=O)c5cccc(C)c5[nH]c34)cc2)cc1OC", "note": "[TCMDC-131850]", "% Inhibition": 23.76}, {"smiles": "Cn1cnc2c(SCc3ccc(OCc4ccccc4)cc3)ncnc21", "note": "[TCMDC-136496]", "% Inhibition": -19.47}, {"smiles": "Cc1cc(N[C@@H](Cc2ccccc2)C(=O)Nc2ccccc2)nc(NCCc2ccccc2)n1", "note": "[TCMDC-134777]", "% Inhibition": 63.66}, {"smiles": "Cc1cc(-c2cnc(N)c(-c3ccc(N4CCN(C)CC4)nc3)c2)cc(C)c1O", "note": "[TCMDC-133346]", "% Inhibition": -63.65}, {"smiles": "Cc1cccc2nc(-c3ccc(-c4ccc(CN5CCN(C6CCN(C)CC6)CC5)cc4)s3)[nH]c12", "note": "[TCMDC-133866]", "% Inhibition": 107}, {"smiles": "COc1ccc2nccc([C@@H](O)CN3CCC(NCc4ccc5c(c4)N(C)C(=O)CO5)CC3)c2c1", "note": "[TCMDC-141093]", "% Inhibition": -7.365}, {"smiles": "CCOc1ccc(NC(=O)c2cccc(CN3CCCN(Cc4cccc(O)c4)CC3)c2)cc1", "note": "[TCMDC-135987]", "% Inhibition": -4.859}, {"smiles": "Cc1cccc2nc(-c3ccc(-c4ccc(CNCCNC(=O)c5ccnn5C)cc4)s3)[nH]c12.O=C(O)C(F)(F)F", "note": "[TCMDC-133009]", "% Inhibition": 4.683}, {"smiles": "N#Cc1cccc(NC(=O)Nc2ccc3c(c2)CCN(C2CCC2)CC3)c1", "note": "[TCMDC-136005]", "% Inhibition": 22.54}, {"smiles": "Cc1cccc2[nH]c(-c3cccc(-c4ccc(NC(=O)c5ccncc5)cc4)c3)nc12", "note": "[TCMDC-136966]", "% Inhibition": 61.29}, {"smiles": "CC1CC(C)CN(S(=O)(=O)c2cc(C(=O)Nc3cccc([N+](=O)[O-])c3)ccc2Br)C1", "note": "(stereo not shown) [TCMDC-124626]", "% Inhibition": -10.68}, {"smiles": "CCOc1cc(C)ccc1N(C1CCN(CCCCNC(=O)c2ccc(-c3ccc(C(F)(F)F)cc3)cc2)CC1)S(=O)(=O)c1ccccc1", "note": "[TCMDC-138637]", "% Inhibition": 32.99}, {"smiles": "O=C(Nc1cccc(C(F)(F)F)c1)N1CCOC(CCN2CCC3(CCc4ccccc43)CC2)(c2ccc(Cl)c(Cl)c2)C1", "note": "(stereo not shown) [TCMDC-135340]", "% Inhibition": -5.677}, {"smiles": "COc1cc2nc(NCC3CCCCC3)nc(NCc3ccccc3)c2cc1OC", "note": "[TCMDC-132014]", "% Inhibition": 59.54}, {"smiles": "CCCCC(O)c1cc(O)c2c(c1)OC(C)(C)CC2C1=CCN(Cc2ccc3ccccc3c2)CC1", "note": "(stereo not shown) [TCMDC-131420]", "% Inhibition": -23.67}, {"smiles": "CC(O)C1CCCCN1C(=O)c1cccc(-c2cccc(-c3nc4ccccc4[nH]3)c2)c1", "note": "(stereo not drawn) [TCMDC-132313]", "% Inhibition": 8.745}, {"smiles": "CN1c2ccc([N+](=O)[O-])cc2C(C)(C)C12C=Cc1cc(Br)cc([N+](=O)[O-])c1O2", "note": "(stereo not drawn) [TCMDC-124178]", "% Inhibition": 98.03}, {"smiles": "O=C(/C=C/c1ccc(Cl)c(Cl)c1)N1CCC(CCN2CCC(c3c[nH]c4ccccc34)CC2)CC1", "note": "[TCMDC-139620]", "% Inhibition": 8.374}, {"smiles": "C=CCn1c(Cc2ccccc2)nnc1Sc1ccc(C#N)c([N+](=O)[O-])c1", "note": "[TCMDC-135614]", "% Inhibition": 45.02}, {"smiles": "CCOc1ccc(OCCCON2C(N)=NC(N)=NC2(C)C)cc1", "note": "[TCMDC-131735]", "% Inhibition": -0.1444}, {"smiles": "c1ccc(COc2ccc(Nc3ncnc4cnc(-c5ccc(CN6CCCCC6)o5)cc34)cc2)cc1", "note": "[TCMDC-137775]", "% Inhibition": -26.66}, {"smiles": "CCC(CSC1CCCCC1)N(C)CCN(C)C(CC)CSC1CCCCC1", "note": "(stereo not shown) [TCMDC-131456]", "% Inhibition": 101.8}, {"smiles": "Cc1cc(Nc2ccc(C)c(Cl)c2)n2nc(C(F)(F)F)nc2n1", "note": "[TCMDC-124919]", "% Inhibition": -6.645}, {"smiles": "CCCCCC(C)C(C)c1cc(O)c2c(c1)OC(C)(C)CC2(O)c1ccnn1C", "note": "(stereo not shown) [TCMDC-131795]", "% Inhibition": -1.098}, {"smiles": "COc1ccc(CCn2c(C3CCCCC3)nc3oc4ccccc4c(=O)c3c2=O)cc1", "note": "[TCMDC-125003]", "% Inhibition": 26.12}, {"smiles": "O=S(=O)(Nc1cccc(CCN2CCC(N3CCCCC3)CC2)c1)c1cccc2cccnc12", "note": "[TCMDC-134074]", "% Inhibition": 50.45}, {"smiles": "COc1ccc2nc(C)cc(Nc3ccc(Cl)c(Cl)c3)c2c1", "note": "[TCMDC-124166]", "% Inhibition": 19.57}, {"smiles": "CCOC(=O)c1c[nH]c2c(ccc3ccccc32)c1=O", "note": "[TCMDC-123857]", "% Inhibition": 33.13}, {"smiles": "COc1cccc(C(=O)Nc2nc3c(s2)CCN(Cc2ccccc2N2CCNCC2)CC3)c1.O=C(O)C(F)(F)F", "note": "[TCMDC-134190]", "% Inhibition": 63.98}, {"smiles": "CN1CCC[C@H]1COc1ccc(CN2CC[C@H](NC(=O)c3ccc(Cl)c(Cl)c3)C2)cc1Cl", "note": "[TCMDC-140275]", "% Inhibition": -2.162}, {"smiles": "CCCCNC[C@@H](O)[C@H](Cc1ccccc1)NC(=O)c1cc2c3c(c1)c(CC)cn3CCS(=O)(=O)N2C", "note": "[TCMDC-135802]", "% Inhibition": 53.96}, {"smiles": "FC(F)(F)c1ccc(-c2cncc(-c3ccc(C(F)(F)F)cc3)n2)cc1", "note": "[TCMDC-138711]", "% Inhibition": -27.18}, {"smiles": "O=C(Nc1ccccc1)N(Cc1cccc(-c2ccc(CNC3CCCC3)cc2)c1)C1CCN(Cc2ccccc2)CC1", "note": "[TCMDC-140589]", "% Inhibition": 100.6}, {"smiles": "COc1ccc(C2N=C(N)N=C(N)N2c2ccc(Cl)cc2)cc1OC", "note": "(stereo not shown) [TCMDC-123670]", "% Inhibition": -7.954}]}]}
